Key:
Experiment in all cases: log2 ratio of Biotin-Ahx-Ub-VS probe labelling (fragment/DMSO); higher = less target engagement (more negative = stronger competition), active = hit call of the paper (q ≤ 0.05, log2 ratio ≤ -1)
Conditions in all cases: compound concentration: 200 uM; treatment time: 3 h
OTUD6B = molecular target: T1, OTUD6B (UniProt Q8N6M0)
T1 sequence (whole entry): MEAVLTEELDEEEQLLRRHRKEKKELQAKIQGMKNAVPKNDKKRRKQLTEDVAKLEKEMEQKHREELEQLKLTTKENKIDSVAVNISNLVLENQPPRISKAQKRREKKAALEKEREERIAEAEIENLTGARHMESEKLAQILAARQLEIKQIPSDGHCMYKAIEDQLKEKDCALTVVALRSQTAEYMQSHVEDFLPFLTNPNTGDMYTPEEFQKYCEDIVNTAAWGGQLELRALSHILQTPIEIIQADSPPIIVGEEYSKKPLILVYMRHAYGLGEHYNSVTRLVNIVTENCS
Outline: (§1)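 Triplicate samples of HEK293T lysate, 495 µg each, received fragment at 200 µM or vehicle for 3 h, followed by Biotin-Ahx-Ub-VS (0.5 µM final) for 1 h. After NeutrAvidin enrichment of labelled DUBs and LysC/trypsin digestion, peptides were run by diaPASEF LC-MS/MS. The values are average log2 fragment/vehicle ratios from global-median-normalised Spectronaut label-free quantities, tested by unpaired t-test on proteins having ≥2 unique peptides.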

OTUD7B = molecular target: T2, OTUD7B (UniProt Q6GQQ9)
T2 sequence (whole entry): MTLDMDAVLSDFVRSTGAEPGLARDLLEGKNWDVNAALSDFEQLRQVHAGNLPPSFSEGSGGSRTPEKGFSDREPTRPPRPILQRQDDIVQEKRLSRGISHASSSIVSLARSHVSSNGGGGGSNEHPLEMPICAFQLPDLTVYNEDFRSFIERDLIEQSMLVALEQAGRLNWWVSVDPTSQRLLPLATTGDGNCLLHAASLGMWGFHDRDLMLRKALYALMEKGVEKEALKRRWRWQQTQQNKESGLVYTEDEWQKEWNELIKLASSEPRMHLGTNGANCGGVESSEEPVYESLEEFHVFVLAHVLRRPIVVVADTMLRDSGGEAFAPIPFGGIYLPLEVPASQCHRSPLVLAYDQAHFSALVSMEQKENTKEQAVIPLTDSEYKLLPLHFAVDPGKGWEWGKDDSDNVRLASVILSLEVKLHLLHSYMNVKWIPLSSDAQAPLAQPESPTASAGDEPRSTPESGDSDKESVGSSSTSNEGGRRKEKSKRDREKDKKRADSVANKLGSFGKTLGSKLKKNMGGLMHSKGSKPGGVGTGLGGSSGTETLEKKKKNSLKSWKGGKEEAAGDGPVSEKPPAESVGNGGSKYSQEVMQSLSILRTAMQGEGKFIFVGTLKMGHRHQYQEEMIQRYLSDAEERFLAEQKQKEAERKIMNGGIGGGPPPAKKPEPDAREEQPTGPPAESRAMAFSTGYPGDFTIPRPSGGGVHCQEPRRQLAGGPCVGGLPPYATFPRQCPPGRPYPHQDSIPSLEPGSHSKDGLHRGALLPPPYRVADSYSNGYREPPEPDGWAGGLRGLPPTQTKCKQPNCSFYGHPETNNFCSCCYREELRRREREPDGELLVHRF
Outline: as §1

PRPF8 = PRPF8 (UniProt Q6P2Q9)
Outline: as §1

PSMD7 = molecular target: T3, PSMD7 (UniProt P51665)
T3 sequence (whole entry): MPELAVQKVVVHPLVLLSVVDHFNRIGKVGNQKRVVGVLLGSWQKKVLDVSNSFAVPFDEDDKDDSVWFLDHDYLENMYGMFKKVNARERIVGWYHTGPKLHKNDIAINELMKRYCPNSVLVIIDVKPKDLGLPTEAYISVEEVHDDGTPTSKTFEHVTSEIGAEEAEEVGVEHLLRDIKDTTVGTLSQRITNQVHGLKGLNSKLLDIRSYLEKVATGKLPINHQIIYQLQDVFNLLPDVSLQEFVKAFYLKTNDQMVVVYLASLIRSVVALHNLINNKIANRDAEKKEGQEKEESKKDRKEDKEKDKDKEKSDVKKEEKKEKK
Outline: as §1

UCHL1 = UCHL1 (UniProt P09936)
Outline: as §1

UCHL3 = molecular target: T4, UCHL3 (UniProt P15374)
T4 sequence (whole entry): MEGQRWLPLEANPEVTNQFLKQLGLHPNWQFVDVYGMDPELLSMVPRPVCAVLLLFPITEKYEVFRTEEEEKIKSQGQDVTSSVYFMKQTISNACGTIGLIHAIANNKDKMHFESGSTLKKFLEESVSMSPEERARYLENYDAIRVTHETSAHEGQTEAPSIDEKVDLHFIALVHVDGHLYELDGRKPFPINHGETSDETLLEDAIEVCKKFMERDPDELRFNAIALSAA
Outline: as §1

UCHL5 = molecular target: T5, UCHL5 (UniProt Q9Y5K5)
T5 sequence (whole entry): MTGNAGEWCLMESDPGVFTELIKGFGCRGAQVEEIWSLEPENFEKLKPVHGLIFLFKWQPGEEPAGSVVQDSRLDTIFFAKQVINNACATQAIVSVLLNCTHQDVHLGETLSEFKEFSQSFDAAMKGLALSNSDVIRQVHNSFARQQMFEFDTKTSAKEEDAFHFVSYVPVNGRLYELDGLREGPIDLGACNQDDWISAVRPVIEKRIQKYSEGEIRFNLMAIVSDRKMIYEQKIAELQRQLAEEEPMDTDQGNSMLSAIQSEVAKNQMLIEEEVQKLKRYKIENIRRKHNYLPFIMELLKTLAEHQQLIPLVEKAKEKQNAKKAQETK
Outline: as §1

USP10 = USP10 (UniProt Q14694)
Outline: as §1

USP15 = molecular target: T6, USP15 (UniProt Q9Y4E8)
T6 sequence (whole entry): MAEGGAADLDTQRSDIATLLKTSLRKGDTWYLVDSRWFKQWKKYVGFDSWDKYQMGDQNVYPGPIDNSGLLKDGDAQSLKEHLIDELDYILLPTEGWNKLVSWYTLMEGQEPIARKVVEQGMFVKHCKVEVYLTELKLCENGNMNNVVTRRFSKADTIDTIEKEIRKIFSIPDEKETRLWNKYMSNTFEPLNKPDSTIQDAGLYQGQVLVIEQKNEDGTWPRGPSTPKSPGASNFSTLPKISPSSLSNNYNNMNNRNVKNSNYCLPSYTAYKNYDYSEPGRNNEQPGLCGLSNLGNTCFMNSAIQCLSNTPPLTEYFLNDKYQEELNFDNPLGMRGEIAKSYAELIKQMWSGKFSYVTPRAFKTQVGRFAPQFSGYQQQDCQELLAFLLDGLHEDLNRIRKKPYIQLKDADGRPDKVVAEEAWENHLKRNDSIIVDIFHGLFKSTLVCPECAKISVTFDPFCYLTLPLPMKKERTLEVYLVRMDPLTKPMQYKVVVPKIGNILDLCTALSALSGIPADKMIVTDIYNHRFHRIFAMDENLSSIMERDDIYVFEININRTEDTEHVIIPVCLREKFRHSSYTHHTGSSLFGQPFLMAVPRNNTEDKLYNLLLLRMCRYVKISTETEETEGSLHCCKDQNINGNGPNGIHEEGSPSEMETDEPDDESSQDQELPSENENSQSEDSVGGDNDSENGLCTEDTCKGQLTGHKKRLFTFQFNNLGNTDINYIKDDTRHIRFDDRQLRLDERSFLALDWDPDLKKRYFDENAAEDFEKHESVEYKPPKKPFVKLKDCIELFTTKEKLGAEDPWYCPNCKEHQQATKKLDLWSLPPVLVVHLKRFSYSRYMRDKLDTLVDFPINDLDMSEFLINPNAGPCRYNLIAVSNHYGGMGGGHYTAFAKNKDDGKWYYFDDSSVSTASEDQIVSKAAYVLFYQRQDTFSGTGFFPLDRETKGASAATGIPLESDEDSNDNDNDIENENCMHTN
Outline: as §1

USP16 = USP16 (UniProt Q9Y5T5)
Outline: as §1

Measured: log2 ratio of Biotin-Ahx-Ub-VS probe labelling

Chain of USP16 (Q9Y5T5 whole entry, looked up): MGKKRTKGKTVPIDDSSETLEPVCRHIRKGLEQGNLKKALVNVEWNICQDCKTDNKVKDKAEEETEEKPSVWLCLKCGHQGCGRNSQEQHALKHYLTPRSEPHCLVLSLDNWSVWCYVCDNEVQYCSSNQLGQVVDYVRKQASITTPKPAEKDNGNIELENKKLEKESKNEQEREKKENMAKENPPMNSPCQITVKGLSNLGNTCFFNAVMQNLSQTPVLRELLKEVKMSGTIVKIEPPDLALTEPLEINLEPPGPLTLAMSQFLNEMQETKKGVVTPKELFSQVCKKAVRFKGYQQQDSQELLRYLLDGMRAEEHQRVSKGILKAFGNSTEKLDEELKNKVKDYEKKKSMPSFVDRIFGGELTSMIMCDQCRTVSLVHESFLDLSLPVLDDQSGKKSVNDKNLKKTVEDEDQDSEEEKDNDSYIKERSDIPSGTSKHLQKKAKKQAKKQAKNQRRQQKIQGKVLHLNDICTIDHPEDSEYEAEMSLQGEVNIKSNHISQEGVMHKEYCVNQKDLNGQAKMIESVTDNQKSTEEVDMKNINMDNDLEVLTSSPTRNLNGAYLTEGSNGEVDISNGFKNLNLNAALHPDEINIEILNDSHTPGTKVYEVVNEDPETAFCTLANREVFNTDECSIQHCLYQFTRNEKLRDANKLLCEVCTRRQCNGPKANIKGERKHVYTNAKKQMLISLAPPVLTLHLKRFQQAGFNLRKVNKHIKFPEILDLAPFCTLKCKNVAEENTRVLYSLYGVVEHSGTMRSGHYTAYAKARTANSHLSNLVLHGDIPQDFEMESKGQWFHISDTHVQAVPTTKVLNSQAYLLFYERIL
Chain of USP10 (Q14694 whole entry): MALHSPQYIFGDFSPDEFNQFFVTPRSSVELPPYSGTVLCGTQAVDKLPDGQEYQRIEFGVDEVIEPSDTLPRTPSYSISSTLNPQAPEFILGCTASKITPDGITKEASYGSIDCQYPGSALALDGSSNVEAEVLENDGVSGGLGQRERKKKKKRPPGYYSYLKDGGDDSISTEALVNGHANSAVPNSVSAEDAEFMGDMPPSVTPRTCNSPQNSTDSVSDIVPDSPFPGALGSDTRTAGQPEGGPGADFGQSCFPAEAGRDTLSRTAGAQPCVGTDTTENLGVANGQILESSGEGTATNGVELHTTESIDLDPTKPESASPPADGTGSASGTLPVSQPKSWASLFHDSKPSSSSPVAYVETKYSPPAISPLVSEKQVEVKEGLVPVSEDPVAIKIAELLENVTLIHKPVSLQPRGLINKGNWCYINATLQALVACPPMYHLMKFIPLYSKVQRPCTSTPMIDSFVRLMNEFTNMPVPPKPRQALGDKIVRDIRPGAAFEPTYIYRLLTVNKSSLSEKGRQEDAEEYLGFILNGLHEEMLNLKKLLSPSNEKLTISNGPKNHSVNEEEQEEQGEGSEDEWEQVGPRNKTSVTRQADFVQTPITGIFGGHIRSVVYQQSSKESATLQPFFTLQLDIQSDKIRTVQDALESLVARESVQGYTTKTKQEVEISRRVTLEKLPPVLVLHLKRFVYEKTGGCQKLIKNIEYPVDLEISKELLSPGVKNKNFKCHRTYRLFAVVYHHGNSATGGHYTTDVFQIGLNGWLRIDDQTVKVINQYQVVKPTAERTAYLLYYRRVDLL
Chain of UCHL1 (P09936 whole entry, looked up): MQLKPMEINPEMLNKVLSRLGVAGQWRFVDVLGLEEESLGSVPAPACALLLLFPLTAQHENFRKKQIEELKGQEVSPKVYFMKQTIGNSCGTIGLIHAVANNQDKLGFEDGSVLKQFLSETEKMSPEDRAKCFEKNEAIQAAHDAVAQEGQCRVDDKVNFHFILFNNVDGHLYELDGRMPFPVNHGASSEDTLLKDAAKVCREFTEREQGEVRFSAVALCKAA

O=C(CCl)NCCC1COCCO1 (stereo not given)
active: UCHL1 -1.39
inactive: OTUD6B -0.0161 | OTUD7B -0.0714 | PRPF8 -0.0389 | PSMD7 -0.237 | UCHL3 0.227 | UCHL5 -0.221 | USP10 -0.143 | USP15 0.0547 | USP16 -0.519
